Test results published in PubChem BioAssay (NCATS).
“And” between values parts separate entries of the source, which are not always exact repeats. Equal entries are not always repeated. Results filed as inconclusive are left out. The source made the active and inactive calls. Calls come from the whole dose curve; as a rule, active = well fitted inhibition curve with a large enough effect; inconclusive = small, poorly fitted or top-dose-only effect; inactive = flat fitted curve, though single readings scatter.

Columns and labels:
CRL-7250 = normal cell line; test: Cytotoxic Profiling of Annotated Libraries Using Quantitative High-Throughput Screening (AID 1296008); details: Five cell lines viability, CellTiter-Glo ATP luminescence, 48-72 h; max response: hits give low values; note: potency is the fitted concentration of half-maximal effect; for max response: % is set by controls: 0 for no effect and ±100 for the full control effect
How it was run: (§1)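 Cells exposed to compounds for 48 or 72 hr at 37 degrees Celsius. Viability read as ATP-coupled luminescence with CellTiter-Glo after 10 min at room temperature.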

HEK293 = test: as above; details: Five cell lines viability, CellTiter-Glo ATP luminescence, 48-72 h; max response: hits give low values
How it was run: as §1

HaCat = test: as above; details: Five cell lines viability, CellTiter-Glo ATP luminescence, 48-72 h; max response: hits give low values
How it was run: as §1

KB-3-1 = test: as above; details: Five cell lines viability, CellTiter-Glo ATP luminescence, 48-72 h; max response: hits give low values
How it was run: as §1

NIH3T3 = test: as above; details: Five cell lines viability, CellTiter-Glo ATP luminescence, 48-72 h; max response: hits give low values
How it was run: as §1

MCC-13 = test: qHTS assay to identify novel small-molecules to repurpose for Merkel cell carcinoma treatment (AID 1296009); details: MCC and control cell lines, CellTiter-Glo viability, 72 h; series mostly up to 46 µM; note: potency is the fitted concentration of half-maximal effect
How it was run: (§2)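 Dose-response viability screen; 72 hr exposure at 37 degree celsius; CellTiter-Glo added, 10 min room temperature, luminescence read; RLUs scaled between no-cell and DMSO wells.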

MCC-26 = test: as above; details: MCC and control cell lines, CellTiter-Glo viability, 72 h; series mostly up to 46 µM
How it was run: as §2

MKL-1 = test: as above; details: MCC and control cell lines, CellTiter-Glo viability, 72 h; series mostly up to 46 µM
How it was run: as §2

MKL-2 = test: as above; details: MCC and control cell lines, CellTiter-Glo viability, 72 h; series mostly up to 46 µM
How it was run: as §2

HEK293T = test: as above; details: MCC and control cell lines, CellTiter-Glo viability, 72 h; at 44.8 µM (top of the series)
How it was run: as §2

PAD = test: qHTS profiling for inhibitors of Plasmodium falciparum proliferation (AID 504749);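 note: 0% = DMSO vehicle and full inhibition = artemisinin control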; details: P. falciparum in erythrocytes, SYBR Green DNA, 72 h; series mostly up to 28.7 µM
How it was run: (§3)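 Each compound contacts P. falciparum-infected red blood cells for 72 h at 37 C; lysis buffer (Tris, EDTA, saponin, Triton X, SYBR Green I) is added and fluorescence measured next morning; values normalized to controls.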

PC15 = test: as above; details: P. falciparum in erythrocytes, SYBR Green DNA, 72 h; series mostly up to 28.7 µM
How it was run: as §3

PC26 = test: as above; details: P. falciparum in erythrocytes, SYBR Green DNA, 72 h; series mostly up to 28.7 µM
How it was run: as §3

PC49 = test: as above; details: P. falciparum in erythrocytes, SYBR Green DNA, 72 h; series mostly up to 28.7 µM
How it was run: as §3

SC27B = test: as above; details: P. falciparum in erythrocytes, SYBR Green DNA, 72 h; series mostly up to 28.7 µM
How it was run: as §3

TAB109 = test: as above; details: P. falciparum in erythrocytes, SYBR Green DNA, 72 h; series mostly up to 28.7 µM
How it was run: as §3

TAB113 = test: as above; details: P. falciparum in erythrocytes, SYBR Green DNA, 72 h; series mostly up to 28.7 µM
How it was run: as §3

TAB165 = test: as above; details: P. falciparum in erythrocytes, SYBR Green DNA, 72 h; series mostly up to 28.7 µM
How it was run: as §3

W2 = test: as above; details: P. falciparum in erythrocytes, SYBR Green DNA, 72 h; series mostly up to 28.7 µM
How it was run: as §3
Note: nearly all actives have a fitted effect of over 60% in size.

CC#CCn1c(N2CCC[C@@H](N)C2)nc2c1c(=O)n(Cc1nc(C)c3ccccc3n1)c(=O)n2C
inactive: max response (CRL-7250) 0.558% | max response (HEK293) -21.1% | max response (HaCat) 3.66% | max response (KB-3-1) -0.824% | outcome (NIH3T3) | Potency (MCC-13) | Potency (MCC-26) | Potency (MKL-1) | Potency (MKL-2)

CCN(CC)CCOc1ccc(C(=C(Cl)c2ccccc2)c2ccccc2)cc1
inactive: max response (CRL-7250) -5.74% | outcome (HEK293) | max response (HaCat) -8.22% | outcome (KB-3-1) | max response (NIH3T3) 2.62% | outcome (HEK293T) | Potency (MCC-13) | Potency (MCC-26) | Potency (MKL-1) | Potency (MKL-2)

O=C1NC(=O)C(c2ccccc2)(c2ccccc2)N1
inactive: outcome (PAD) | outcome (PC15) | Potency (PC26) | outcome (PC49) | Potency (SC27B) | outcome (TAB109) | Potency (TAB113) | Potency (TAB165) | Potency (W2) | outcome (CRL-7250) | max response (HEK293) -11.5% | max response (HaCat) -5.29% | max response (KB-3-1) 7.95% | max response (NIH3T3) -3.65% | Potency (MCC-13) | Potency (MCC-26) | Potency (MKL-1) | Potency (MKL-2)

Nc1ncnc2c1ncn2[C@@H]1O[C@H](CO)C[C@@H]1O
inactive: max response (CRL-7250) -11.4% | max response (HEK293) -3.58% | max response (HaCat) -0.663% | outcome (KB-3-1) | max response (NIH3T3) -2.75% | Potency (MCC-13) | Potency (MCC-26) | Potency (MKL-1) | Potency (MKL-2)

O=C(CCCCCCC(=O)Nc1ccccc1)NO
active: Potency (CRL-7250) 8.41 µM and 10.3 µM and 11.8 µM | Potency (HEK293) 5.96 µM and 8.33 µM | Potency (HaCat) 7.5 µM and 9.2 µM | Potency (KB-3-1) 7.31 µM and 5.8 µM and 9.35 µM | Potency (NIH3T3) 10.6 µM and 18.7 µM | Potency (MCC-13) 6.68 µM | Potency (MCC-26) 20.9 µM | Potency (MKL-1) 2.99 µM and 5.9 µM | Potency (MKL-2) 1.88 µM and 3.32 µM

CC(C)(Cc1ccc2ccccc2c1)NC[C@@H](O)COc1cccc(Cl)c1C#N
inactive: outcome (CRL-7250) | max response (HEK293) -1.92% | max response (HaCat) -22.6% | max response (KB-3-1) 2.48% | max response (NIH3T3) -24.7% | Potency (MCC-13) | Potency (MCC-26) | Potency (MKL-1)

C[C@]12CCC3c4ccc(O)cc4CCC3C1CCC2=O (some centres not stated)
inactive: max response (CRL-7250) -16.8% | max response (HEK293) -11.3% | max response (HaCat) -11.3% | max response (KB-3-1) 7.4% | max response (NIH3T3) -7.72% | Potency (MCC-13) | Potency (MCC-26) | Potency (MKL-1) | Potency (MKL-2)

CN(C)c1cc(NC(=O)CNC(C)(C)C)c(O)c2c1C[C@@H]1C[C@H]3[C@H](N(C)C)C(=O)C(C(N)=O)=C(O)[C@@]3(O)C(=O)C1=C2O
inactive: max response (CRL-7250) -28.8% | max response (HEK293) 4.51% | max response (HaCat) 1.33% | max response (KB-3-1) -10.5% | max response (NIH3T3) -1.41% | Potency (MCC-13) | Potency (MKL-1) | Potency (MKL-2)

OC[C@H]1O[C@@H](n2cnc3c2NC=NC[C@@H]3O)C[C@H]1O
inactive: max response (CRL-7250) 2.48% | outcome (HEK293) | max response (HaCat) 1.63% | max response (KB-3-1) -3.46% | outcome (NIH3T3) | outcome (HEK293T) | Potency (MCC-13) | Potency (MCC-26) | Potency (MKL-1) | Potency (MKL-2)

O=C(Nc1cc(Cl)cc2c1[nH]c1cnccc12)c1cccnc1
inactive: max response (CRL-7250) -0.841% | max response (HEK293) 3.08% | max response (HaCat) -0.0712% | max response (KB-3-1) -1.81% | max response (NIH3T3) 2.41% | Potency (MCC-13) | Potency (MCC-26) | Potency (MKL-1) | Potency (MKL-2)

CN1[C@@H]2CCC[C@@H]1CC(NC(=O)c1nn(C)c3ccccc13)C2 (some centres not stated)
inactive: max response (CRL-7250) -0.159% | max response (HEK293) -2.4% | max response (HaCat) -5.72% | max response (KB-3-1) 1.46% | max response (NIH3T3) 0.235% | Potency (MCC-13) | Potency (MKL-1) | Potency (MKL-2)

CC(=O)N[C@@H](CS)C(=O)O
inactive: outcome (PAD) | outcome (PC15) | Potency (PC26) | outcome (PC49) | Potency (SC27B) | outcome (TAB109) | Potency (TAB113) | Potency (TAB165) | Potency (W2) | max response (CRL-7250) -25.8% | outcome (HEK293) | max response (HaCat) -16.4% | max response (KB-3-1) 0.129% | outcome (NIH3T3) | outcome (HEK293T) | Potency (MCC-13) | Potency (MKL-1) | Potency (MKL-2)

O=C(CCc1ccc(O)cc1)c1c(O)cc(O)cc1O[C@@H]1O[C@H](CO)[C@H](O)[C@H](O)[C@H]1O
inactive: max response (CRL-7250) -9.67% | max response (HEK293) 1.98% | max response (HaCat) -1.37% | max response (KB-3-1) 1.32% | max response (NIH3T3) -7.96% | Potency (MCC-13) | Potency (MCC-26) | Potency (MKL-1)

OC[C@H]1O[C@@H](Oc2cc(O)cc(C=Cc3ccc(O)cc3)c2)[C@H](O)[C@@H](O)[C@H]1O
inactive: outcome (CRL-7250) | max response (HEK293) -2.18% | max response (HaCat) -6.02% | outcome (KB-3-1) | max response (NIH3T3) 2.83% | Potency (MCC-13) | Potency (MCC-26) | Potency (MKL-1) | Potency (MKL-2)

O=c1c(O)c(-c2ccc(O)cc2)oc2cc(O)cc(O)c12
inactive: outcome (CRL-7250) | outcome (HEK293) | max response (HaCat) -4.55% | outcome (KB-3-1) | max response (NIH3T3) -2.9% | outcome (HEK293T) | Potency (MCC-13) | Potency (MCC-26)

Cc1nc(N)sc1-c1ccnc(Nc2ccc(N3CCOCC3)cc2)n1
inactive: Potency (MCC-26) | Potency (MKL-2)
active: Potency (CRL-7250) 9.35 µM and 5.17 µM | Potency (HEK293) 10.5 µM and 7.31 µM | Potency (HaCat) 18.7 µM and 1.16 µM | Potency (KB-3-1) 1.66 µM and 1.64 µM | Potency (NIH3T3) 11.8 µM and 1.84 µM
